Unmarked numbers belong to inactive results. For part of these data: Measured potencies and affinities stand elsewhere. Activity calls are given as the source filed them. Unless noted, the rule behind the calls is not given here.
Experiments:
[1] = antimalarial activity against Dd2 strain (AID 2302;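 active = growth inhibition above 50% at the single 2 µM test dose, taken to imply half-maximal potency below 2 µM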;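 note: 0% = DMSO untreated growth and 100% = chloroquine plus artemisinin killed control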); settings: P. falciparum Dd2 in RBCs, LDH growth readout, 72 h; at 2 µM; active compounds read high
[2] = HepG2 cytotoxicity, primary screen, cytotoxicity control for P. falciparum antimalarial project, cell-based, ATP luminescence (AID 2303;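 active = inhibition above 50%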;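 note: 0% = DMSO wells and 100% = digitonin-killed cells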); settings: HepG2 viability, 24-48 h, at 10 µM, active compounds read high
[3] = target: L-lactate dehydrogenase (Plasmodium falciparum (isolate CDC / Honduras)) (UniProt Q27743); test: PfLDH activity inhibition – cell lysate, 3D7 strain, counter-screen for P. falciparum growth inhibition project (AID 2304);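 note: 0% = vehicle and 100% = reference inhibitor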; settings: P. falciparum 3D7 crude extract, LDH APAD/NBT absorbance; at 2 µM; active compounds read high
Sequence of L-lactate dehydrogenase (Plasmodium falciparum (isolate CDC / Honduras)) (Q27743 whole entry, looked up): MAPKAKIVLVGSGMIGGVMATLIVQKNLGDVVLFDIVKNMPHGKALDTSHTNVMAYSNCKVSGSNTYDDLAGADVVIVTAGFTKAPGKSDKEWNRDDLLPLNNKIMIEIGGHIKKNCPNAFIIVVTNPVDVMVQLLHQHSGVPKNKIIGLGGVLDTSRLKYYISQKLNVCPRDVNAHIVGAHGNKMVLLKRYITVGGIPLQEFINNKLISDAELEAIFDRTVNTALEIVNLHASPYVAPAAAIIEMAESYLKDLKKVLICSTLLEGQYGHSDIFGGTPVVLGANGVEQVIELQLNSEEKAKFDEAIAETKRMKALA

[4] = inhibition of 3D7 malaria parasite growth – strain 3D7 (AID 2306);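 note: 0% = DMSO wells and 100% = chloroquine plus artemisinin control wells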; settings: P. falciparum 3D7 erythrocytic growth, LDH absorbance, 72 h; at 2 µM; active compounds read high
[5] = target: Calcium-dependent protein kinase 1 (Plasmodium falciparum (isolate 3D7)) (UniProt P62344); test: PfCDPK1 kinase inhibitors, biochemical, TCAMS library (AID 1159585; cut-off not given, nearly all actives have IC50 up to about 0.98 µM;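 note: inhibitors leave more ATP so luminescence rises with inhibition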); settings: recombinant PfCDPK1, Kinase-Glo ATP depletion luminescence
Sequence of Calcium-dependent protein kinase 1 (Plasmodium falciparum (isolate 3D7)) (P62344 whole entry, looked up): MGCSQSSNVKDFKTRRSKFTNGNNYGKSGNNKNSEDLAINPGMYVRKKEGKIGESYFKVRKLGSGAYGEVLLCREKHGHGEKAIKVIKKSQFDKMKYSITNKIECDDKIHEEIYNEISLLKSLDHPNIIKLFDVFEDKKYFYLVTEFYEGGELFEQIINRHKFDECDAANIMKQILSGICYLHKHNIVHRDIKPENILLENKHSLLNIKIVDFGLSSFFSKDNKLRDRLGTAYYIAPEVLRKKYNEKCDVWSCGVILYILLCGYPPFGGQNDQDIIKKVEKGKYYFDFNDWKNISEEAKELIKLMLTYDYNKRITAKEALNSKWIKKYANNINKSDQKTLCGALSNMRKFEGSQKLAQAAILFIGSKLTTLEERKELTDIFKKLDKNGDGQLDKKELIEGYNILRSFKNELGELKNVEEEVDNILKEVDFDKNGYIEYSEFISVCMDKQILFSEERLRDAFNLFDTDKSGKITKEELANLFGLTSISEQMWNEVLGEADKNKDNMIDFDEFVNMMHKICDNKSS

[6] = target: Plasmodium falciparum protein kinase 6 (PK6, PF3D7_1337100) (UniProt Q8IDW1); test: PfPK6 kinase inhibitors, biochemical, TCAMS library (AID 1159586); settings: recombinant PfPK6, Kinase-Glo ATP depletion luminescence
Sequence of Plasmodium falciparum protein kinase 6 (PK6, PF3D7_1337100) (Q8IDW1 1-305): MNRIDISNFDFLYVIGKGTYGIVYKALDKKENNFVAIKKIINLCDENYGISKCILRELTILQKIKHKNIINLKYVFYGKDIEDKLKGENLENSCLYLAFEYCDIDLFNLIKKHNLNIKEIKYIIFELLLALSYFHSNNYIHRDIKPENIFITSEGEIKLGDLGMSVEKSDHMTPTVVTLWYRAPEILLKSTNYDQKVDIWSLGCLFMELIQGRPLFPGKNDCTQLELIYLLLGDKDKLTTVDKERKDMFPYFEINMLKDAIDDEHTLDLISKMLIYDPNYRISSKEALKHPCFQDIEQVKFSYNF

[7] = target: Protein kinase 7 (PK7), Plasmodium falciparum 3D7 (PF3D7_0213400) (UniProt Q7YTF7); test: inhibition of Plasmodium PK7 catalytic activity – biochemical, TCAMS antimalarial set, Kinase-Glo luminescence (AID 1159587); settings: recombinant PfPK7, Kinase-Glo ATP depletion luminescence
Sequence of Protein kinase 7 (PK7), Plasmodium falciparum 3D7 (PF3D7_0213400) (Q7YTF7 1-343): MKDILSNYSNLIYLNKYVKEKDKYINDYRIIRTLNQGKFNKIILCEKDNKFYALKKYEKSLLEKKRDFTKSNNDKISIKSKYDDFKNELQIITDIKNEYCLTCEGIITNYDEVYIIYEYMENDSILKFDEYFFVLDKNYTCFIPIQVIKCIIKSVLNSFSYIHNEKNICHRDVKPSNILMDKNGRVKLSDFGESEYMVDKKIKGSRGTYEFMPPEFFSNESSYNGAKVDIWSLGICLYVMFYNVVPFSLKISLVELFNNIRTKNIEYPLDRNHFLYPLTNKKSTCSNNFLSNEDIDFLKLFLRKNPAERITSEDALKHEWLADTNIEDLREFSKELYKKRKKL

[8] = target: Calcium-dependent protein kinase 4 (Plasmodium falciparum (isolate 3D7)) (UniProt Q8IBS5); test: PfCDPK4 kinase inhibitors, biochemical, TCAMS library (AID 1159588; cut-off not given, nearly all actives have IC50 up to about 0.91 µM); settings: recombinant PfCDPK4, Kinase-Glo ATP depletion luminescence
Sequence of Calcium-dependent protein kinase 4 (Plasmodium falciparum (isolate 3D7)) (Q8IBS5 whole entry, looked up): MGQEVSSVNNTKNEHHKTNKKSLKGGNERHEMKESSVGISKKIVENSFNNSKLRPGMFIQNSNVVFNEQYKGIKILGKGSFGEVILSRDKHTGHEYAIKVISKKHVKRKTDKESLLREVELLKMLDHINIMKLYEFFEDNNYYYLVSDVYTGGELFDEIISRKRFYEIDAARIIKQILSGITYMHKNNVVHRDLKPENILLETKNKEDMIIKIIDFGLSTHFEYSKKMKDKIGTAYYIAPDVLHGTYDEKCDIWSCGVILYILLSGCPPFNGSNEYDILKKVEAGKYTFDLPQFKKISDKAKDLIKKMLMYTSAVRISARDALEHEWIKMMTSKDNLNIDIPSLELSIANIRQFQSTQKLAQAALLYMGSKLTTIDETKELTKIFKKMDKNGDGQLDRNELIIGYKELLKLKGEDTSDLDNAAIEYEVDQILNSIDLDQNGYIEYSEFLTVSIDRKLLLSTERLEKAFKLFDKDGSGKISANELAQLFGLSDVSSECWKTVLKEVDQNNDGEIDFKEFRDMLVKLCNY

Compound | growth inhibition [1] | inhibition [2] | inhibition [3] [%] | growth inhibition [4] | outcome [5] | outcome [6] | outcome [7] | outcome [8]
COc1ccc(NC(=O)Nc2ccc(-c3cccc(-c4nc5c(C)cccc5[nH]4)c3)cc2)cc1 | 75% (active) | 33% | 4 | 101% (active) | inactive | inactive | inactive | inactive
Clc1cccc(C=NNc2nc(Nc3ccccc3)nc(Nc3ccccc3)n2)c1 | 15% | -5% | -4 | 92% (active) | inactive | inactive | inactive | inactive
O=C(/C=C/c1c(Cl)cccc1Cl)NC1CCC(CN2CCC(c3c[nH]c4ccncc34)CC2)CC1 (configuration not stated) | 100% (active) | 78% (active) | 2 | 99% (active) | inactive | inactive | inactive | inactive
CN(C)CCC1CCN(CCS(=O)(=O)c2cccc(Nc3ccc(-c4cccc(F)c4)cn3)c2)CC1 | 59% (active) | 94% (active) | 5 | 100% (active) | inactive | inactive | inactive | inactive
Cc1cc(C)cc(OCC(O)CN(Cc2cc(Cl)cc(Cl)c2)C(=O)Nc2ccc(Cl)cc2)c1 (configuration not stated) | 43% | -9% | -2 | 97% (active) | inactive | inactive | inactive | inactive
CCCCCc1cnc2nc(N)nc(N)c2c1C | 23% | 64% (active) | -3 | 96% (active) | inactive | inactive | inactive | inactive
Cc1cc(N2CCCC2)nc(Nc2ccc(NC(=O)c3ccc4c(c3)OCO4)cc2)n1 | 67% (active) | 26% | -4 | 101% (active) | inactive | inactive | inactive | inactive
CC(C)CNCc1ccc(-c2cccc(CN(CCN(C)C)C(=O)CCC3CCCC3)c2)cc1 | 81% (active) | 56% (active) | -11 | 100% (active) | inactive | inactive | inactive | inactive
O=C(Cc1ccc(NC(=O)c2ccc(O)c(-c3ccc(Cl)c(Cl)c3)c2)cc1)NCc1cccc(C(F)(F)F)c1 | 28% | -7% | 0 | 95% (active) | inactive | inactive | inactive | inactive
O=C1C(c2ccccc2)=C(Nc2ccc([N+](=O)[O-])cc2)c2ccccc21 | 73% (active) | -2% | -2 | 95% (active) | inactive | inactive | inactive | inactive
CCOC(=O)c1ccc(NC(=O)NNC(=O)c2ccc(CCN3CCC(c4nc(COCC(F)(F)F)c(-c5ccc(F)cc5)o4)CC3)cc2)cc1 | 67% (active) | 10% | 0 | 103% (active) | inactive | inactive | inactive | inactive
CCCCN(CCCC)C(=NCCCCCCN=C(NC(N)=NCc1ccc(Cl)c(Cl)c1)N(CCCC)CCCC)NC(N)=NCc1ccc(Cl)c(Cl)c1 | 96% (active) | 9% | -7 | 100% (active) | inactive | inactive | inactive | inactive
O=C(Nc1ccc([N+](=O)[O-])cc1O)Nc1ccccc1Oc1ccccc1 | 1% | 45% | -8 | 92% (active) | inactive | inactive | inactive | inactive
Clc1ccc(CNCC2CCN(CC3CCCCC3)CC2)cc1Cl | 6% | 18% | 4 | 92% (active) | inactive | inactive | inactive | inactive
COc1cccc(C=NNc2cc(C)nc3c(OC)cccc23)c1 | 58% (active) | 6% | -6 | 99% (active) | inactive | inactive | inactive | inactive
COC(=O)CCCOc1cc(Cc2cnc(N)nc2N)cc(OC)c1OC | -4% | 12% | -6 | 95% (active) | inactive | inactive | inactive | inactive
O=C(Nc1ccc(Cl)cc1)c1ccc(CN2CCCN(Cc3cccc(Cl)c3)CC2)cc1 | 15% | 53% (active) | 1 | 96% (active) | inactive | inactive | inactive | inactive
Cc1ccc(NC(=O)c2cccc(CN3CCCN(Cc4cccc(O)c4)CC3)c2)cc1C | 31% | 19% | 1 | 95% (active) | inactive | inactive | inactive | inactive
O=C(C=Cc1ccc(Cl)c(Cl)c1)NCCCCCN1CCC(CCCNC(=O)c2ccc3c(c2)OCO3)CC1 | 64% (active) | 38% | -5 | 98% (active) | inactive | inactive | inactive | inactive
CCc1ccc(C2CCN(CCCCNC(=O)c3ccc(-c4ccc(C(F)(F)F)cc4)cc3)CC2)c(OCCO)c1 | 69% (active) | 82% (active) | -6 | 101% (active) | inactive | inactive | inactive | inactive

Compound | growth inhibition [1] | inhibition [2] | inhibition [3] [%] | growth inhibition [4] | outcome [5] | outcome [6] | outcome [7] | outcome [8]
N=C(N)c1ccc(-c2cc(-c3cccc(C(=N)N)c3)on2)cc1 | 45% | 7% | 2 | 96% (active) | inactive | inactive | inactive | inactive
CCc1c(C)nc(-n2nc(C)cc2NC(=O)c2ccc(OC)cc2OC)[nH]c1=O | 57% (active) | 42% | 1 | 96% (active) | inactive | inactive | inactive | inactive
O=C(NCCCCN1CCC(c2c[nH]c3ccccc23)CC1)c1sc(-c2ccc(C(F)(F)F)cc2)nc1CO | 3% | 34% | 0 | 94% (active) | inactive | inactive | inactive | inactive
O=C(Nc1ccc(CC(=O)N2CCc3cc(Cl)c(N4CCN(C/C=C/c5ccccc5)CC4)cc32)cc1)Nc1cccc([N+](=O)[O-])c1 | 27% | -8% | -5 | 95% (active) | inactive | inactive | inactive | inactive
CCNCc1cccc(-c2ccc3ccnc(N)c3c2)c1 | 98% (active) | 17% | 0 | 100% (active) | inactive | inactive | inactive | inactive
CNC(=O)c1cc(F)c(F)cc1Nc1nc(Nc2cccc(CS(C)(=O)=O)c2)ncc1Cl | 90% (active) | 52% (active) | 3 | 91% (active) | inactive | inactive | inactive | inactive
COc1ccc2nccc(C(=O)NC3CCC(CCN4CCc5cc(C#N)ccc5C4)CC3)c2c1 (configuration not stated) | 1% | 12% | 1 | 97% (active) | inactive | inactive | inactive | inactive
COc1ccc(Nc2ncc3c(-c4cccc(NC(=O)CC(C)C)c4)c[nH]c3n2)cc1OC | 71% (active) | 37% | 5 | 101% (active) | inactive | inactive | inactive | inactive
c1ccc(Oc2ccc(Nc3ccnc4c(-c5ccccn5)cccc34)cc2)cc1 | 58% (active) | 31% | -8 | 100% (active) | inactive | inactive | inactive | inactive
Cc1cccc2[nH]c(-c3ccc(-c4ccc(C(=O)NCCc5cn(C)cn5)cc4)s3)nc12 | 8% | -6% | -2 | 88% (active) | inactive | inactive | inactive | inactive
O=C(Cn1c(SCc2cccc(F)c2F)cc(=O)c2ccccc21)N(CCc1cnc[nH]1)Cc1ccc(-c2ccc(C(F)(F)F)cc2)cc1 | 72% (active) | 18% | 7 | 101% (active) | inactive | inactive | inactive | inactive
CC1(C)N=C(N)N=C(N)N1OCCOc1ccc2ccccc2c1 | 96% (active) | 70% (active) | 5 | 93% (active) | inactive | inactive | inactive | inactive
Cc1ccccc1C1CCN(C2CCC(NC(=O)c3ccc(-c4cc(C(F)(F)F)nn4C)s3)CC2)CC1 (configuration not stated) | 68% (active) | 42% | -2 | 98% (active) | inactive | inactive | inactive | inactive
O=C(NCCN1CCCc2ccccc21)C1CCN(c2nc(-c3ccc(Cl)cc3)no2)CC1 | 62% (active) | 11% | -1 | 86% (active) | inactive | inactive | inactive | inactive
CNC(=O)c1cnc(Nc2ccc(OCC(O)CN(C)C)cc2)nc1Nc1cccc(OC(C)C)c1 (configuration not stated) | 100% (active) | 21% | 1 | 103% (active) | inactive | inactive | inactive | inactive
CCNc1cc(C(=O)N[C@@H](Cc2ccc(F)c(F)c2)[C@H](O)CNC2CCCCC2)cc(N2CCCCS2(=O)=O)c1 | 84% (active) | 1% | -2 | 100% (active) | inactive | inactive | inactive | inactive
CC(C)N1CCC(N(Cc2ccc(-c3ccc(C(F)(F)F)cc3)cc2)C(=O)Cn2c(SCc3cccc(F)c3F)cc(=O)c3c2CCC3)CC1 | 42% | 44% | -6 | 88% (active) | inactive | inactive | inactive | inactive
CNCc1ccc(CN(C)c2nc(N)c3cc(OC)c(OC)cc3n2)cc1 | 3% | 12% | 5 | 96% (active) | inactive | inactive | inactive | inactive
CC1CCN(c2nc(C(=O)Nc3cccc4c3CCCC4)c(C(C)C)s2)CC1 | 49% | 14% | 3 | 96% (active) | inactive | inactive | inactive | inactive

Source: PubChem BioAssay
